Data as given in PubChem BioAssay (NCI).
About 83,000 compounds went through this panel and 20% of them were active in at least one assay; those are over-represented in the sample as a whole.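 Plates (96-well) were seeded with cells, treated with compound at one concentration, and incubated for 48 hours before percent growth was determined.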 Values without a mark were called inactive. Active and inactive are the calls of the source. How the source made its calls: active means growth percent below 10; inactive means the rest.

These compounds were tested on MDA-MB-468 breast (assay: NCI-60 one-dose screen, 48 h (100 = growth as untreated, 0 = no growth, -100 = all killed)). Conditions: 10 µM unless noted.

| Structure (SMILES) | growth |
| --- | --- |
| Cn1ccc(=O)nc1 | 71.1% |
| CC(=O)c1cnc(-c2ccccc2)nc1CBr | 49.6% |
| CC(=O)/C(N=Nc1ccc2oc(=O)ccc2c1)=C(\C)O | 9.38% (active) |
| CN(C)c1cc(NN=C(c2ccc(O)cc2)c2ccc(O)cc2)c([N+](=O)[O-])cc1[N+](=O)[O-] | 102% |
| N#Cc1c(C(F)(F)F)cc(Nc2ccc3nc(NCCN4CCCC4)oc3c2)n2c1nc1ccccc12 | 34.1% |
| C=C1C(=O)O[C@H]2[C@H]1CC/C(COC(=O)/C=C/c1cccnc1)=C\CC[C@@]1(C)O[C@@H]21 | 10.9% |
| O=C1OCC2=C1C(c1cccc(Cl)c1)c1cc3c(cc1N2CCO)OCO3 (stereo unspecified) | -10.2% (active) |
| O=C(O)CN1C(=O)c2cccc3cccc(c23)C1=O | 95.7% |
| Cn1nc(C(C)(C)C)cc1NC(=O)Cc1ccc(/C=C2\C(=O)Nc3ccccc32)cc1 | 20% |
| COc1cc(CNC(=O)/C=C/C=C/c2ccc3c(c2)OCO3)ccc1OCc1cn(-c2ccc(C)c(C)c2)nn1 | 65.2% |
| CCOC(=N)c1ccc(C(=N)OCC)cc1 | 106% |
| CCC(C)NCc1ccccc1 (stereo unspecified) | 100% |
| Nc1cc(N)c(S(=O)(=O)O)cc1N=Nc1cc([N+](=O)[O-])ccc1O | 102% |
| COc1cc2cc(Oc3ccc(NC(=O)Nc4cccc(C(F)(F)F)c4)cc3)c(C)nc2cc1OC | -32.5% (active) |
| CC(=O)OC[Si](C)(C)c1ccccc1 | 95.3% |
| COc1ccccc1CNCCCN1C(=O)c2ccc3c4c(ccc(c24)C1=O)C(=O)N(CCCNCCCCN)C3=O | -55.7% (active) |
